{"source": "PubChem BioAssay (Tox21)", "note": "Activity calls are given as the source filed them. Entries that show only a call come without a potency. The call rests on the fitted dose curve; in most records, active means well fitted activation curve with a large enough effect in the signal ratio in the repeat runs (not every such curve was filed as active); inconclusive means weak or mixed curves, or effect the other way; inactive means no such curve, though single readings can be large or run the other way; the % refers to the signal ratio. Potency means the concentration at half of the fitted maximal effect.", "data": [{"molecular_target": "Glucocorticoid receptor (Homo sapiens) (UniProt P04150)", "sequence (P04150 whole entry, looked up)": "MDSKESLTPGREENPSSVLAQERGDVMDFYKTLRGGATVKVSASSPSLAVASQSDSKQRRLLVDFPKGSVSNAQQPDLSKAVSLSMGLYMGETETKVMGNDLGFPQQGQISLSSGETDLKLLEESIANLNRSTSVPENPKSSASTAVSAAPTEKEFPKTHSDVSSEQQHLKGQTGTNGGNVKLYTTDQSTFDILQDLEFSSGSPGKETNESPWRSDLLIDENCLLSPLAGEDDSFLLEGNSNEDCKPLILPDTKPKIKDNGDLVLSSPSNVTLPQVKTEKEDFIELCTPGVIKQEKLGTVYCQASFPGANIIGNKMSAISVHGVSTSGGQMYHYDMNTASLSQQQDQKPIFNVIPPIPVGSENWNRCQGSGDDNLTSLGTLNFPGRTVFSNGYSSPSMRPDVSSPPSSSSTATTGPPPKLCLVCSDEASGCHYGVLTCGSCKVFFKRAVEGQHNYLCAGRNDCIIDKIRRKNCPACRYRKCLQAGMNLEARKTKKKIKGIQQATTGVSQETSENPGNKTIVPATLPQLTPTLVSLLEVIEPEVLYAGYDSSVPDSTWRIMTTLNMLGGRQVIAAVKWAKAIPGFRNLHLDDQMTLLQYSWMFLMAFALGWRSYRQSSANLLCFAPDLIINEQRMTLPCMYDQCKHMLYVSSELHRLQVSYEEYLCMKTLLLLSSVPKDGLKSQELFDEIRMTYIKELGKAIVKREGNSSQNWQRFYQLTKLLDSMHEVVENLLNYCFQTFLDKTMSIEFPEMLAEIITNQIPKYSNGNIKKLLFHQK", "test": "qHTS assay to identify small molecule agonists of the glucocorticoid receptor (GR) signaling pathway (AID 720691)", "details": "GR-bla HeLa, beta-lactamase reporter ratio, 18 h; series mostly up to 62.4 µM", "excerpt": "U.S. Tox21 Program National Center for Advancing Translational Sciences [NCATS] NIH Chemical Genomics Center [NCGC] U.S. Environmental Protection Agency [EPA] National Institutes of Environmental Health Sciences [NIEHS] National Toxicology Program [NTP] U.S. Food and Drug Administration [FDA] Tox21 Assay Overview: The Glucocorticoid receptor (GR) is one of the members of the nuclear receptor family of ligand-dependent transcription factors. GR plays a critical role in carbohydrate, protein and lipid metabolisms and programmed cell death. CellSensor GR-bla HeLa cell line (Invitrogen) contains a beta-lactamase reporter gene under the control of the glucocorticoid response element stably integrated into HeLa cells, a cervical cancer cell line that expresses glucocorticoid receptor. The activation of the reporter gene under culture conditions can be detected by fluorescence intensity. This cell line has been used to screen the Tox21 10K compound library and to identify the compounds that activate the GR signaling.\nTox21 Assay Protocol Summary: The GR-bla HeLa cells were dispensed at 1500 cells/6 ul/well in 1536-well black wall/clear bottom plates using a Multidrop Combi (ThermoFisher Scientific, Waltham, MA) dispenser. After the assay plates were incubated at a 37 C/5% CO2 incubator for 4 hours, 23 nL of compounds dissolved in DMSO, positive controls or DMSO only was transferred to the assay plate by a pintool station (Kalypsys, San Diego, CA). The plates were incubated at 37 C for 18 hours. After 1 uL of LiveBLAzerTM B/G FRET substrate was added using a Flying Reagent Dispenser (Aurora Discovery, San Diego, CA), the plates were incubated at room temperature for 2 hours, and fluorescence intensity was measured by an Envision plate reader (PerkinElmer, Shelton, CT).", "values": [{"compound": "CC(C)(C)c1cc(CCC(=O)OCC(COC(=O)CCc2cc(C(C)(C)C)c(O)c(C(C)(C)C)c2)(COC(=O)CCc2cc(C(C)(C)C)c(O)c(C(C)(C)C)c2)COC(=O)CCc2cc(C(C)(C)C)c(O)c(C(C)(C)C)c2)cc(C(C)(C)C)c1O", "Potency": "inactive"}, {"compound": "NC(N)=NN=C(/C=C/c1ccc([N+](=O)[O-])o1)/C=C/c1ccc([N+](=O)[O-])o1", "Potency": "6.74 µM [inconclusive] (active)"}, {"compound": "CC1CCc2cc(F)cc3c(=O)c(C(=O)O)cn1c23", "note": "(stereo not given)", "Potency": "inactive"}, {"compound": "CN1CCC(=C2c3ccccc3C=Cc3ccccc32)CC1", "Potency": "inactive"}, {"compound": "O=C(O)Cc1cc(I)c(Oc2ccc(O)c(I)c2)c(I)c1", "Potency": "inactive"}, {"compound": "CCCCCCCC/C=C\\CCCCCCCC(N)=O", "Potency": "inactive"}, {"compound": "O=C(Nc1ccccc1)OCC(CN1CCCCC1)OC(=O)Nc1ccccc1", "note": "(stereo not given)", "Potency": "inactive"}, {"compound": "CCCCCCCCC(CO)CCCCCC", "note": "(stereo not given)", "Potency": "inactive"}, {"compound": "COC(Cc1ccccc1)OC", "Potency": "inactive"}, {"compound": "c1ccc(OCc2ccc(CCCN3CCOCC3)cc2)cc1", "Potency": "inactive"}, {"compound": "CCCCCCCCCCCCCCCCCBr", "Potency": "inactive"}, {"compound": "CCCCOc1cc(C(=O)OCCN(CC)CC)ccc1N", "Potency": "inactive"}, {"compound": "O=S(=O)(O)c1ccc(O)c2ncccc12", "Potency": "inactive"}, {"compound": "Cn1sccc1=O", "Potency": "inactive"}, {"compound": "NC(=S)N/N=C/c1cccnc1", "Potency": "inactive"}, {"compound": "CCCCCCCCCC=O", "Potency": "inactive"}, {"compound": "CC(=O)OCCc1ccccc1", "Potency": "inactive"}, {"compound": "CCCCCOC(=O)c1ccc(O)cc1", "Potency": "inactive"}, {"compound": "CCCCc1cc2ccccc2c(OCCN(C)C)n1", "Potency": "1.02 µM (active)"}, {"compound": "Nc1nc(N)c(-c2ccccc2)s1", "Potency": "inactive"}, {"compound": "CC(C)CCCC(C)CCO", "note": "(stereo not given)", "Potency": "inactive"}, {"compound": "C=Cc1c(C)c2cc3[nH]c(cc4nc(cc5nc(cc1[nH]2)C(C)=C5CCC(=O)O)C(CCC(=O)O)=C4C)c(C)c3C=C", "Potency": "inactive"}, {"compound": "OCCC1CCCCN1", "note": "(stereo not given)", "Potency": "inactive"}, {"compound": "CC[C@H](C)[C@H](N)C(=O)O", "Potency": "inactive"}, {"compound": "COc1ccccc1OC(=O)Oc1ccccc1OC", "Potency": "inactive"}, {"compound": "CCCCCCc1ccc(N)cc1", "Potency": "inactive"}, {"compound": "O=C(c1ccc(O)cc1)c1ccc(O)cc1", "Potency": "inactive"}, {"compound": "CN1CCN(C2=Nc3ccccc3Sc3ccc(Cl)cc32)CC1", "Potency": "inactive"}, {"compound": "CC(=O)SCc1ccco1", "Potency": "inactive"}, {"compound": "CC1(C)[C@H]2CC[C@]1(C)[C@H](O)C2", "Potency": "inactive"}, {"compound": "NCCCOCCOCCOCCCN", "Potency": "inactive"}, {"compound": "CCCCCC/C=C/C=O", "Potency": "inactive"}, {"compound": "CCN(CC)CCOc1ccc2c(c1)C(=O)c1cc(OCCN(CC)CC)ccc1-2", "Potency": "inactive"}, {"compound": "O=S1(=O)c2cccc3cccc(c23)N1CCCN1CCN(c2ccc(F)cc2)CC1", "Potency": "inactive"}, {"compound": "N#Cc1c(F)cccc1F", "Potency": "inactive"}, {"compound": "Oc1ccc(Sc2ccc(O)cc2)cc1", "Potency": "inactive"}, {"compound": "CCCc1ccccc1", "Potency": "inactive"}, {"compound": "COC(=O)C(C)=O", "Potency": "inactive"}, {"compound": "CC(C(=O)O)c1ccc(-c2ccccc2)c(F)c1", "note": "(stereo not given)", "Potency": "inactive"}, {"compound": "O=c1c2ccccc2nnn1CCl", "Potency": "inactive"}]}]}
